Active and inactive are the calls of the source. The calls were made as follows: active = hit-call score of the fitted dose curve at least 0.9, where 1 is the maximum; inconclusive = response in the unintended direction; inactive = score below 0.9.
What follows are compounds tested against Androgen Receptor/SRC-1 Co-activator, AR (gene 367) (UniProt P10275) (assay: OT_AR_ARSRC1_0960: Odyssey Thera (OT) 16-hour HEK293T Protein-Complementation Assay for Androgen Receptor/SRC-1 Co-activator (AID 2283353);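 also: actives raise the signal above DMSO so potency reflects increased AR and SRC-1 complex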).
Procedure: OT_AR_ARSRC1_0960 is a cell-based, single-readout assay that uses HEK293T, a human kidney cell line, with measurements taken at 16 hours after chemical dosing in a 384-well plate.OT_AR_ARSRC1_0960 is one of one assay component(s) measured or calculated from the OT_AR_ARSRC1_0960 assay. It is designed to make measurements of protein fragment complementation, a form of binding reporter, as detected with fluorescence intensity signals by Protein-fragment Complementation technology.Data from the assay component OT_AR_ARSRC1_0960 was analyzed into 1 assay endpoint. This assay endpoint, OT_AR_ARSRC1_0960, was analyzed in the positive analysis fitting direction relative to DMSO as the negative control and baseline of activity. Using a type of binding reporter, measures of receptor for gain-of-signal activity can be used to understand the binding at the pathway-level as they relate to the gene AR. Furthermore, this assay endpoint can be referred to as a primary readout, because the performed assay has only produced 1 assay endpoint. To generalize the intended target to other relatable targets, this assay endpoint is annotated to the nuclear receptor intended target family, where the subfamily is steroidal.
Protein-fragment complementation assay, or PCA, is a method for the identification and quantification of protein-protein interactions. In the PCA, the proteins of interest ("bait" and "prey") are each covalently linked to fragments of a third protein (e.g. DHFR, which acts as a "reporter"). Interaction between the bait and the prey proteins brings the fragments of the reporter protein in close proximity to allow them to form a functional reporter protein whose activity can be measured. The OT AR / SRC-1 assay assessed androgen receptor chemical interactions using a rapidly maturing, intensely fluorescent mutant of YFP known as Venus, rationally dissected into two separate fragments. […] Fusion constructs were transfected into HEK293T cells with a (Gly4Ser)2 linker between the AR/SRC-1 and YFP fragment genes to facilitate complementation when interacting proteins bring fragments into close proximity. The construct is stably expressed in HEK293T cells. […] Images were acquired on an Evotec Opera at 2 wavelengths (488 and 635nm), and the ratio of fluorescence in the nucleus relative to fluorescence in the cytoplasm (N/C Ratio) in the 488nm channel was calculated for a minimum of 400 cells per image. Both agonists and antagonists of the AR receptor induce nuclear translocation to varying degrees. […] The OT AR/SRC-1 assay was also run for 16 hours (see description for OT_AR_ARSRC1_0960).

Sequence of Androgen Receptor/SRC-1 Co-activator, AR (gene 367) (P10275 whole entry, looked up, the tested form may be a part): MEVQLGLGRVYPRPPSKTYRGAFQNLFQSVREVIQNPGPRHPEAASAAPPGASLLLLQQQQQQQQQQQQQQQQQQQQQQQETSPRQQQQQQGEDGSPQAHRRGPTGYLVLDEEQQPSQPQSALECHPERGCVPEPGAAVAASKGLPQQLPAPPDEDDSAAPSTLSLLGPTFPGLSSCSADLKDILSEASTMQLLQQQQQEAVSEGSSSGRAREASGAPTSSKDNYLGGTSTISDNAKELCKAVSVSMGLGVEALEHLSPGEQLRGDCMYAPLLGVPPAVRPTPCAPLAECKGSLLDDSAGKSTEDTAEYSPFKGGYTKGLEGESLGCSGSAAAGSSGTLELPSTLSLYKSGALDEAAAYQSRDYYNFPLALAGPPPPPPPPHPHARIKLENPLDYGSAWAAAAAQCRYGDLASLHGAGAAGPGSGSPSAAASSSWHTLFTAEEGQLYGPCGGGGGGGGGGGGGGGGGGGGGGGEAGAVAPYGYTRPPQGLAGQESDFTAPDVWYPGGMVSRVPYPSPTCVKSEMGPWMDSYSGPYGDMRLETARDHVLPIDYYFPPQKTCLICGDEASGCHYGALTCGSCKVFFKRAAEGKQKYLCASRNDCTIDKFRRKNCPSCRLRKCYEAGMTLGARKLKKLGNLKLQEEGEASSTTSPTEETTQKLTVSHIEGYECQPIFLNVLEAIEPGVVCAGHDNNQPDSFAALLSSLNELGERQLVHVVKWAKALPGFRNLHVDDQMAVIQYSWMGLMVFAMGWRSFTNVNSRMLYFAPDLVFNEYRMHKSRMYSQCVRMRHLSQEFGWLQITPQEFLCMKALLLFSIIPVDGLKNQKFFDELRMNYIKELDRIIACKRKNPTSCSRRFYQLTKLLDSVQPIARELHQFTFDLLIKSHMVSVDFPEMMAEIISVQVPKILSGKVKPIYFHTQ

Row | SMILES | outcome | AC50
1 | Cc1ccc(N(C)C)cc1 | inactive | 
2 | CN[C@H]1CC[C@@H](c2ccc(Cl)c(Cl)c2)c2ccc(S(N)(=O)=O)cc21 |  | 17.4 µM (active)
3 | CNC(=O)[C@H]1O[C@@H](n2cnc3c(NCc4cc(Cl)ccc4OCc4cc(C)no4)ncnc32)[C@H](O)[C@@H]1N | inactive | 
4 | Cc1cccc([N+](=O)[O-])c1C | inactive | 
5 | Cc1ccccc1Cl | inactive | 
6 | CCOc1ccc2c(c1)C(C)=CC(C)(C)N2 | inactive | 
7 | Cc1nc(-c2ccc3c(c2)CCN(CCC2CCC(NC(=O)/C=C/c4ccc(F)cc4)CC2)CC3)no1 (stereo not drawn) | inactive | 
8 | CCCCCC(=O)O | inactive | 
9 | Cc1cccc(C)c1O | inactive | 
10 | COCCOC[C@H](CC1(C(=O)NC2CCC(C(=O)O)CC2)CCCC1)C(=O)Oc1ccc2c(c1)CCC2 (stereo partly drawn) | inactive | 
11 | COc1cc(C=O)ccc1O | inactive | 
12 | COc1ccc(S(=O)(=O)N2C(=O)[C@@](c3ccccc3OC)(N3C[C@H](O)C[C@H]3C(=O)N(C)C)c3cc(Cl)ccc32)c(OC)c1 |  | 40.4 µM (active)
13 | COc1cc(-c2nc(NC(=O)c3cc4cc(C)cc(C)c4n3CC(=O)O)sc2CCC2CCCCC2)c(OC)cc1Cl |  | 10.5 µM (active)
14 | CCCCCCCCCCC | inactive | 
15 | COc1ccc(C)cc1N | inactive | 
16 | CC(C)(C)c1cc(O)c(C(C)(C)C)cc1O |  | 50 µM (active)
17 | COc1ccc2c(c1)c(CC(=O)O)c(C)n2C(=O)c1ccc(Cl)cc1 | inactive | 
18 | Cc1ccc(C)c(O)c1C | inactive | 
19 | Cc1cc(NC(=O)C(=O)O)cc(C)c1Oc1ccc(O)c2c1CCC2 | inactive | 
20 | CC(=O)Oc1ccccc1C(=O)O | inactive | 
21 | Cc1ccc(C)c(C)c1 | inactive | 
22 | COCCOCCOC | inactive | 
23 | Cc1cccc(Nc2cc(Cl)nc(SCC(=O)O)n2)c1C | inactive | 
